# The entries come from a sample that favours the strongest signals as a whole.
# B1: Epa15 (Candida glabrata) (protein)
# chain: MGSSHHHHHHSSGLVPRGSHMASDPTTFPLGCSPEFTKTKKGLSMELYRYDYLPPGSYPCWDSAYLNPSYPRTGYKAKKLIATVDGVSGDINFKFNPKFGCKAIPDYLPSNFNYHEPITITNFTMILYGYFMPKTTAFHTFYVTADDLLFMNFGAGNAFDCCRREETADKFGNYAAYSVWGKKSLKNELTVYLHTGVYYPIRLFYNNRDYIAQLDIRFKTEHSNAIITNFTDYFYSVDDSSLGCPGLI
# Experiments:
# Assay in all cases: glycan array binding signal (z-score within array); higher = stronger binding
# Settings in all cases: glycan notation: IUPAC condensed, linker removed
# [1] = biological target: Fuc(a1-2)Gal(b1-3)[Fuc(a1-4)]GlcNAc
# Summary of the method: (§1)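 Glycan array data were curated from 3228 arrays in the Consortium for Functional Glycomics database and kept only where the protein sequence was available. Glycan names were converted to IUPAC-condensed notation, and columns mapping to the same glycan were averaged. The binding signal is a within-array Z-score, averaged across arrays of the same protein sequence at different concentrations or buffers and across linkers. Negative Z-scores can be read as non-binding.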
# [2] = biological target: Fuc(a1-2)Gal(b1-4)[Fuc(a1-3)]GlcNAc
# Summary of the method: as §1
# [3] = biological target: Fuc(a1-2)Gal(b1-4)[Fuc(a1-3)]GlcNAc(b1-3)Gal(b1-4)[Fuc(a1-3)]GlcNAc(b1-3)Gal(b1-4)[Fuc(a1-3)]GlcNAc
# Summary of the method: as §1
# [4] = biological target: Fuc(a1-2)Gal(b1-4)[Fuc(a1-3)]GlcNAc(b1-3)[Neu5Ac(a2-6)Gal(b1-4)GlcNAc(b1-6)]Gal(b1-4)Glc
# Summary of the method: as §1
# [5] = biological target: Fuc(a1-2)[Gal(a1-3)]Gal(b1-3)GalNAc
# Summary of the method: as §1
# [6] = biological target: Fuc(a1-3)[Gal(b1-4)]GlcNAc(b1-2)Man(a1-3)[Fuc(a1-3)[Gal(b1-4)]GlcNAc(b1-2)Man(a1-6)]Man(b1-4)GlcNAc(b1-4)GlcNAc
# Summary of the method: as §1
# [7] = biological target: Gal(a1-3)Gal(b1-3)GlcNAc(b1-2)Man
# Summary of the method: as §1
# [8] = biological target: Gal(a1-3)Gal(b1-3)[Fuc(a1-4)]GlcNAc(b1-2)Man(a1-3)[Gal(a1-3)Gal(b1-3)[Fuc(a1-4)]GlcNAc(b1-2)Man(a1-6)]Man(b1-4)GlcNAc(b1-4)GlcNAc
# Summary of the method: as §1
# Gal(b1-3)Gal(b1-4)GlcNAc = biological target: Gal(b1-3)Gal(b1-4)GlcNAc
# Summary of the method: as §1
# [9] = biological target: Gal(b1-3)GalNAc(b1-4)Gal(b1-4)Glc
# Summary of the method: as §1
# Gal(b1-3)GlcNAc(b1-2)Man = biological target: Gal(b1-3)GlcNAc(b1-2)Man
# Summary of the method: as §1
# [10] = biological target: Gal(b1-3)[Neu5Ac(a2-6)]GlcNAc
# Summary of the method: as §1
# [11] = biological target: Gal(b1-3)[Neu5Ac(a2-6)]GlcNAc(a1-4)Gal(b1-4)Glc
# Summary of the method: as §1
# [12] = biological target: Gal(b1-4)GlcNAc(b1-2)[Gal(b1-4)GlcNAc(b1-6)]Man(a1-6)[GlcNAc(b1-4)][Gal(b1-4)GlcNAc(b1-2)Man(a1-3)]Man(b1-4)GlcNAc(b1-4)GlcNAc
# Summary of the method: as §1
# [13] = biological target: Gal(b1-4)GlcNAc(b1-3)Gal(b1-4)GlcNAc(b1-2)[Gal(b1-4)GlcNAc(b1-3)Gal(b1-4)GlcNAc(b1-6)]Man(a1-6)[Gal(b1-4)GlcNAc(b1-3)Gal(b1-4)GlcNAc(b1-2)Man(a1-3)]Man(b1-4)GlcNAc(b1-4)GlcNAc
# Summary of the method: as §1
# [14] = biological target: Gal(b1-4)GlcNAc(b1-3)[Gal(b1-4)GlcNAc(b1-6)]GalNAc
# Summary of the method: as §1
# [15] = biological target: Gal(b1-4)GlcNAc(b1-6)[Gal(b1-3)]GlcNAc
# Summary of the method: as §1
# Gal3S(b1-4)Glc = biological target: Gal3S(b1-4)Glc
# Summary of the method: as §1
# Gal3S(b1-4)GlcNAc = biological target: Gal3S(b1-4)GlcNAc
# Summary of the method: as §1
# Gal6S(b1-3)GlcNAc = biological target: Gal6S(b1-3)GlcNAc
# Summary of the method: as §1
# Gal6S(b1-4)Glc6S = biological target: Gal6S(b1-4)Glc6S
# Summary of the method: as §1
# Gal6S(b1-4)GlcNAc6S = biological target: Gal6S(b1-4)GlcNAc6S
# Summary of the method: as §1
# [16] = biological target: GalNAc(b1-3)Gal(a1-4)Gal(b1-4)GlcNAc
# Summary of the method: as §1
# [17] = biological target: GalNAc3S(b1-4)[Fuc(a1-3)]GlcNAc
# Summary of the method: as §1
# Glc(b1-6)Glc = biological target: Glc(b1-6)Glc
# Summary of the method: as §1
# [18] = biological target: GlcNAc(a1-4)Gal(b1-4)GlcNAc(b1-3)Gal(b1-4)GlcNAc(b1-3)Gal(b1-4)GlcNAc
# Summary of the method: as §1
# [19] = biological target: GlcNAc(b1-2)Gal(b1-3)GalNAc
# Summary of the method: as §1
# [20] = biological target: GlcNAc(b1-2)Man(a1-3)[GlcNAc(b1-4)][GlcNAc(b1-2)Man(a1-6)]Man(b1-4)GlcNAc(b1-4)[Fuc(a1-6)]GlcNAc
# Summary of the method: as §1
# [21] = biological target: GlcNAc(b1-3)Gal(b1-3)GalNAc
# Summary of the method: as §1
# [22] = biological target: GlcNAc(b1-3)Gal(b1-4)GlcNAc(b1-2)[GlcNAc(b1-3)Gal(b1-4)GlcNAc(b1-6)]Man(a1-6)[GlcNAc(b1-3)Gal(b1-4)GlcNAc(b1-2)Man(a1-3)]Man(b1-4)GlcNAc(b1-4)GlcNAc
# Summary of the method: as §1
# [23] = biological target: GlcNAc(b1-3)Gal(b1-4)GlcNAc(b1-6)[GlcNAc(b1-3)Gal(b1-3)]GalNAc
# Summary of the method: as §1
# [24] = biological target: GlcNAc(b1-3)[GlcNAc(b1-4)][GlcNAc(b1-6)]GlcNAc
# Summary of the method: as §1
# Kdn(a2-3)Gal(b1-4)GlcNAc = biological target: Kdn(a2-3)Gal(b1-4)GlcNAc
# Summary of the method: as §1
# [25] = biological target: Man(a1-2)Man(a1-2)Man(a1-3)[Man(a1-2)Man(a1-6)[Man(a1-3)]Man(a1-6)]Man(b1-4)GlcNAc(b1-4)GlcNAc
# Summary of the method: as §1
# Man(a1-3)[Man(a1-6)]Man = biological target: Man(a1-3)[Man(a1-6)]Man
# Summary of the method: as §1
# [26] = biological target: Neu5Ac(a2-3)Gal(b1-3)GlcNAc(b1-2)Man(a1-3)[Neu5Ac(a2-3)Gal(b1-3)GlcNAc(b1-2)Man(a1-6)]Man(b1-4)GlcNAc(b1-4)GlcNAc
# Summary of the method: as §1
# [27] = biological target: Neu5Ac(a2-3)Gal(b1-3)GlcNAc(b1-2)[Neu5Ac(a2-3)Gal(b1-3)GlcNAc(b1-4)]Man(a1-6)[Neu5Ac(a2-3)Gal(b1-3)GlcNAc(b1-2)Man(a1-3)]Man(b1-4)GlcNAc(b1-4)GlcNAc
# Summary of the method: as §1
# [28] = biological target: Neu5Ac(a2-3)Gal(b1-4)GlcNAc(b1-3)Gal(b1-4)GlcNAc(b1-3)Gal(b1-4)GlcNAc(b1-2)Man(a1-3)[Neu5Ac(a2-3)Gal(b1-4)GlcNAc(b1-3)Gal(b1-4)GlcNAc(b1-3)Gal(b1-4)GlcNAc(b1-2)Man(a1-6)]GalNAc
# Summary of the method: as §1
# [29] = biological target: Neu5Ac(a2-3)Gal(b1-4)[Fuc(a1-3)]GlcNAc(b1-6)[Gal(b1-3)]GalNAc
# Summary of the method: as §1
# [30] = biological target: Neu5Ac(a2-3)Gal(b1-4)[Fuc(a1-3)]GlcNAc6S
# Summary of the method: as §1
# Neu5Ac(a2-8)Neu5Ac = biological target: Neu5Ac(a2-8)Neu5Ac
# Summary of the method: as §1
# [31] = biological target: Neu5Gc(a2-3)Gal(b1-4)GlcNAc
# Summary of the method: as §1
# [32] = biological target: Neu5Gc(a2-8)Neu5Gc(a2-3)Gal(b1-4)GlcNAc
# Summary of the method: as §1
# [33] = biological target: Neu5Gc(a2-8)Neu5Gc(a2-6)Gal(b1-4)GlcNAc
# Summary of the method: as §1
binder,measurement,setting,value
B1,glycan array binding signal (z-score),[1],-0.446
same,glycan array binding signal (z-score),[2],-0.361
same,glycan array binding signal (z-score),[3],-0.446
same,glycan array binding signal (z-score),[4],-0.092
same,glycan array binding signal (z-score),[5],-0.127
same,glycan array binding signal (z-score),[6],-0.403
same,glycan array binding signal (z-score),[7],1.8
same,glycan array binding signal (z-score),[8],1.85
same,glycan array binding signal (z-score),Gal(b1-3)Gal(b1-4)GlcNAc,0.625
same,glycan array binding signal (z-score),[9],2.64
same,glycan array binding signal (z-score),Gal(b1-3)GlcNAc(b1-2)Man,0.38
same,glycan array binding signal (z-score),[10],2.5
same,glycan array binding signal (z-score),[11],-0.269
same,glycan array binding signal (z-score),[12],-0.041
same,glycan array binding signal (z-score),[13],2.71
same,glycan array binding signal (z-score),[14],5.02
same,glycan array binding signal (z-score),[15],5.53
same,glycan array binding signal (z-score),Gal3S(b1-4)Glc,-0.053
same,glycan array binding signal (z-score),Gal3S(b1-4)GlcNAc,-0.488
same,glycan array binding signal (z-score),Gal6S(b1-3)GlcNAc,2.78
same,glycan array binding signal (z-score),Gal6S(b1-4)Glc6S,4.58
same,glycan array binding signal (z-score),Gal6S(b1-4)GlcNAc6S,10.6
same,glycan array binding signal (z-score),[16],0.652
same,glycan array binding signal (z-score),[17],-0.141
same,glycan array binding signal (z-score),Glc(b1-6)Glc,-0.464
same,glycan array binding signal (z-score),[18],-0.452
same,glycan array binding signal (z-score),[19],-0.411
same,glycan array binding signal (z-score),[20],-0.557
same,glycan array binding signal (z-score),[21],-0.444
same,glycan array binding signal (z-score),[22],0.605
same,glycan array binding signal (z-score),[23],-0.188
same,glycan array binding signal (z-score),[24],-0.536
same,glycan array binding signal (z-score),Kdn(a2-3)Gal(b1-4)GlcNAc,-0.317
same,glycan array binding signal (z-score),[25],-0.285
same,glycan array binding signal (z-score),Man(a1-3)[Man(a1-6)]Man,-0.303
same,glycan array binding signal (z-score),[26],0.415
same,glycan array binding signal (z-score),[27],-0.226
same,glycan array binding signal (z-score),[28],2.56
same,glycan array binding signal (z-score),[29],1.87
same,glycan array binding signal (z-score),[30],-0.461
same,glycan array binding signal (z-score),Neu5Ac(a2-8)Neu5Ac,-0.571
same,glycan array binding signal (z-score),[31],-0.437
same,glycan array binding signal (z-score),[32],-0.346
same,glycan array binding signal (z-score),[33],-0.395

# Reference: the supplement of paper PMC8728848
